Compound activity: PubChem BioAssay, National Center for Advancing Translational Sciences (NCATS)
RORg inh: inhibitors of mouse ROR gamma transcriptional activity. Drosophila S2 Gal4-RORgamma UAS-luciferase reporter, 20 h. Potency, µM (doses to about 53.6 µM), inactives show top-dose activity change, negative = inhibition, most hits filed as inhibitors. hit rate 5.4% among 310,000. AID 2551; note: % is set by controls: 0 for no effect and ±100 for the full control effect; nearly all actives have a fitted effect of over 60% in size
Target sequence (P51450 whole entry, looked up, the tested form may be a part): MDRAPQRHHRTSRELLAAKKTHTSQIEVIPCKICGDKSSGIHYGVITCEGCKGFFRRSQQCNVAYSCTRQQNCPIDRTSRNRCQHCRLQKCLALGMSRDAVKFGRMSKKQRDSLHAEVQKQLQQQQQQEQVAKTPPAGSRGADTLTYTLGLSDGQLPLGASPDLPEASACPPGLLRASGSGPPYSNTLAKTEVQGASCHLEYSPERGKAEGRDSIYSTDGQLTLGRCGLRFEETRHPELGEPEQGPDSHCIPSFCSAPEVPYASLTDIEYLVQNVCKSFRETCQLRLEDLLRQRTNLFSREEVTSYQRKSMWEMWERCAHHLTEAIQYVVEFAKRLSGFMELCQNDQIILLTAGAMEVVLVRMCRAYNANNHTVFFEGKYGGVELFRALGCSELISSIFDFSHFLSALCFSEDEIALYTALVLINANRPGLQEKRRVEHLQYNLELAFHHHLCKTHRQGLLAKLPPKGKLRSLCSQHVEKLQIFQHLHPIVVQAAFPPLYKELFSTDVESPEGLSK
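In this cell-based reporter format, copper sulfate (700 uM final) drives Gal4–ROR gamma fusion expression from a metallothionein promoter in Drosophila Schneider cells; compounds preincubated 1 hr, reporter read after 20 hr at ambient temperature.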
ATXN viability: cell viability loss in ATXN counter-screen | S2 cells (HEK-293 line with an ATXN2-luciferase reporter) viability, CellTiter-Fluor protease fluorescence, 24 h | Potency, µM (series often up to 56.7 µM), most hits filed as cytotoxic | hit rate 0.49% among 400,000 | AID 651635; note: nearly all actives have a fitted effect of over 40% in size
ATXN2 expr inh: reduces ATXN2 reporter expression in HEK-293 cells | HEK-293 ATXN2-luciferase reporter, luminescence, 24 h | Potency, µM (highest dose often 57 µM), for the others: top-dose activity change, negative = inhibition, most hits filed as inhibitors | hit rate 0.72% among 360,000 | AID 1745845; note: % is set by controls: 0 for no effect and ±100 for the full control effect; nearly all actives have a fitted effect of over 55% in size
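ATXN2-luciferase reporter cells (luciferase flanked by upstream and downstream ATXN2 gene portions) were treated 24 h at 37 °C with compounds at up to 57 uM. SteadyGlo luminescence gave expression; GF-AFC fluorescence gave viability.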
TGFb inhibitor: blocks TGF-b signaling; AID 588855; hit rate 1.2% among 410,000; HepG2 CAGA-GFP TGF-b/SMAD3 reporter, GFP fluorescence, 18 h; TGF-beta stimulated, 500 pg/mL final; Potency, µM (top dose mostly 46.1 µM), inactives show top-dose activity, negative = inhibition, actives largely listed as inhibitors; note: % is set by controls: 0 for no effect and ±100 for the full control effect; nearly all actives have a fitted effect of over 65% in size
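Inhibition was scored as loss of TGF-beta-induced (500 pg/mL final, 18 hours, 37 degrees C) GFP in HEPG2 cells carrying a CAGA-GFP reporter, in DMEM with 1% FBS. Well GFP was summed per cell; Activity was normalised to unstimulated and stimulated DMSO wells, then concentration-response fitting.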
VP16 counter: Gal4-VP16 reporter inhibition counter-screen | Drosophila S2 Gal4-VP16 UAS-luciferase, luminescence, 20 h | Potency, µM (titrated, usually from 53.6 µM), inactives show at the top dose activity, negative = inhibition, actives largely listed as inhibitors | hit rate 3.5% among 310,000;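 note: Gal4-VP16 expression switched on by copper sulfate through the metallothionein promoter; % is set by controls: 0 for no effect and ±100 for the full control effect; nearly all actives have a fitted effect of over 50% in size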
HepG2 viability: kills HepG2 cells in TGF-b inhibitor counter-screen | HepG2 CAGA-GFP viability, ATP luminescence, 18 h | AID 588856 | Potency, µM (highest dose often 46.1 µM), inactives show at the highest dose activity change, negative = cytotoxicity, hits mostly cytotoxic | hit rate 0.76% among 410,000
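HepG2 CAGA-GFP cells (1000/well, DMEM with 1% FBS) received compound, then TGF-beta at 500 pg/mL final, and were incubated 18 hours at 37 degrees C. Viability was read by CellTiter-Glo luminescence. Media-only wells were set as complete cell-killing and DMSO as no toxicity.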
Numbers without * were called inactive; i = inactive; ? = inconclusive; . = not tested or not shown; [ ] = dose if it differs, or a comment. Hits are enriched below; roughly 6.3% of the tested compounds scored in any of these assays. Calls come from the whole dose curve; as a rule, active = well fitted curve in the direction sought with a large enough effect; inconclusive = small, poorly fitted or top-dose-only effect, or another doubt; inactive = no such curve, though single readings can be large; an effect the other way counts as inactive or inconclusive. Potency is the fitted concentration of half-maximal effect.

SMILES	RORg inh	ATXN viability	ATXN2 expr inh	TGFb inhibitor	VP16 counter	HepG2 viability
CC(CNC(=O)Cn1c(-c2cccs2)cc2cc(Cl)ccc21)c1ccccc1 (configuration not stated)	.	i	-11%	-18%	.	-15%
O=C(NCc1ccccc1Cl)c1ccc2c(c1)nnn2C1CCCC1	.	i	13%	-7%	.	-25%
CCC(NC(=O)Nc1nnc(C(F)(F)F)s1)(C(F)(F)F)C(F)(F)F	?	.	8.9µM*	?	3.5µM*	-40%
COc1cccc(-c2nc(CS(=O)CC(=O)N3CCN(c4cccc(C(F)(F)F)c4)CC3)c(C)o2)c1 (configuration not stated)	.	.	.	16µM*	.	-38%
CCNC(=S)N/N=C/c1sccc1C	0.4µM*	.	.	.	3.2µM*	.
COc1ccccc1Cn1c(CNS(=O)(=O)c2ccc(CC(C)C)cc2)nc2cccnc21	.	.	.	13µM*	.	-25%
Cn1sc2ccccc2c1=O	.	.	28µM*	?	.	-111%
COc1cccc(/C=N/Nc2nn3cnnc3c3ccccc23)c1O	1.4µM*	i	-25%	-4%	2.8µM*	-46%
Cc1ccc2nc(C)c3c(c2c1)OC(C(C)(Cl)Br)C3 (configuration not stated)	8%	i	?	?	-24%	-23%
O=C(NNC(=S)NC(=O)c1ccccc1[N+](=O)[O-])c1ccccc1O	-15%	i	-10%	5%	-16%	-4%
Cc1cccc(OCCn2c(=O)sc3ccccc32)c1	-9%	i	71%	-4%	-14%	-19%
Cc1c(C(=O)Nc2nc(-c3ccc(F)cc3)ns2)oc2ccc(Br)cc12	.	.	.	0%	.	-1%
Cc1cccc(C)c1NC(=S)/N=C/N(C)C	20µM*	i	-27%	-11%	5%[10 µM]	-1%
COc1ccc(N2C(=O)[C@@H]3C[C@H]2CN3Cc2cccn2-c2nccs2)cc1Cl	.	i	.	.	.	.
O=c1[nH]c(-c2ccccn2)cc2ccccc12	5µM*	i	23%	-7%	?	-10%
COCCN1C[C@@H](CO)O[C@@H](n2cnc3c(NCCCO)ncnc32)C1	.	i	13%	0%	.	-3%
Cc1cc(C2(c3ccc(O)c(C)c3)OC(=O)c3ccccc32)ccc1O	9%	i	-1%	?	-1%	6%
COc1ccc(OC)c(CCNC(=O)Cn2ccc3cc(S(=O)(=O)N4CCCCC4)ccc32)c1	.	?	-27%	?	.	-7%
CCN(CC)C(=O)c1ccc(Nc2nnc(-c3ccc(C)c(S(=O)(=O)NC)c3)c3ccccc23)cc1	.	i	-15%	11µM*	.	-82%
OCC1OC(n2cnc3c(Cl)nc(Cl)nc32)C(O)C1O (configuration not stated)	13µM*	.	.	.	-4%	.
COc1ccc(/C=C2\SC(=S)N(CCC(=O)Nc3cccc(O)c3)C2=O)cc1	?	?	.	-20%	-25%	-38%
Cc1ccc(C(NC(=O)C2CCN(CCOc3ccc(Cl)cc3)CC2)c2ccccn2)cc1 (configuration not stated)	.	?	0%	?	.	-67%
O=C(NCc1ccccc1)c1cnc2sc(N3CCCC3)nn2c1=O	.	.	.	0%	.	-7%
Cc1ccccc1Nc1cc(C(=O)NCCc2ccc(Cl)cc2)c2ccccc2n1	.	?	?	?	.	-34%
O=C(CCCCCNc1nc(=S)[nH]c2ccccc12)NCCc1ccccc1	?	i	-10%	-6%	-10%	-15%
SMILES	RORg inh	ATXN viability	ATXN2 expr inh	TGFb inhibitor	VP16 counter	HepG2 viability
COc1cc(O)oc1C=Nc1ccc(Cl)cc1	9%	i	-4%	-7%	-14%	5%
COc1ccc(CNc2ncnc3c2nc2n3CCCC2)cc1	.	.	.	-4%	.	-10%
O=C1C(=C2CCCCC2)SC(=S)N1Cc1ccco1	13µM*	i	3%	?	-1%	-13%
CCc1cccc(CC)c1NC(=S)NCc1ccc2c(c1)OCO2	8.9µM*	i	-23%	7%	?	-17%
CCOC(=O)C1=C(c2ccccc2)NC(=S)NC1c1ccc(C)c([N+](=O)[O-])c1 (configuration not stated)	?	i	-26%	-23%	11µM*	-11%
C=CC[C@@H](Cc1ccc(F)cc1)C(=O)OC[C@@H]1CCCN1C(=O)[C@H](CC=C)CC(=O)N(CCO)Cc1ccccc1	.	20µM*	?	?	.	-27%
CCCS(=O)(=O)c1ncc(Cl)c(C(=O)Nc2c(C(=O)Nc3ccccc3)oc3ccccc23)n1	.	.	.	?	.	-41%
Oc1ccc(-c2csc(Nc3ccccn3)n2)cc1O	5.6µM*	i	.	?	6.3µM*	-31%
COc1ccc(CNC(=O)c2c(N)n(CCCN3CCOCC3)c3nc4ccccc4nc23)cc1	?	i	?	11µM*	?	-115%
COc1cccc(C2CC(=O)Nc3c2c(=O)[nH]c2nc4ccccc4n32)c1 (configuration not stated)	.	i	-5%	7%	.	-5%
CN1CCN(CCC(=O)N/N=C/c2ccccc2F)CC1	-1%	i	9%	1%	-1%	-1%
CCS(=O)(=O)Nc1cc(C(=O)N[C@H]2CCCCNC2=O)c2c(c1)nc(-c1ccccc1)n2C	.	i	.	.	.	.
CC(C)(C)C(=O)NC(=S)Nc1cc(C(F)(F)F)ccc1N1CCOCC1	13µM*	i	-7%	?	?	-1%
Cc1cnc(Nc2nc3ccccc3o2)nc1C(=O)Nc1cccc(C(F)(F)F)c1	?	i	-29%	?	?	5µM*
CCCCC(=O)NC(=S)NNC(=O)c1ccc(Cl)cc1Cl	11µM*	i	-4%	?	-13%	-2%
CCOC(=O)c1ccc(NC(=O)CC2C(=O)OCCN2CC)cc1 (configuration not stated)	?	i	16%	?	?	-4%
CCc1nc2c(OCc3ccc(F)cc3)cccn2c1N(C)C(=O)CC(C)C	.	i	-28%	0%	.	-13%
